Drawing on PubChem BioAssay (Tox21), this text covers Potency for 7 compounds.

Test [1] is described as follows: Nuclear factor erythroid 2-related factor 2/antioxidant responsive element (Nrf2/ARE) small molecule agonists: qHTS cell viability counter screen in human keratinocytes (AID 1919968; active = well fitted curve in the direction sought with a large enough effect in the repeat runs; an effect the other way counts as inactive or inconclusive; also: nearly all actives have a fitted effect of over 55% in size). A digest of the protocol: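 Stably transfected HaCaT (KeratinoSens), 1,500/well. Test agents in DMSO were applied for 23 h, 37 C/5% CO2. CellTiter-Fluor was incubated 1 h before the fluorescence read.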
Background: qHTS replaces the single test concentration by a dilution series.

Test [2] is described as follows: Nuclear factor erythroid 2-related factor 2/antioxidant responsive element (Nrf2/ARE) small molecule agonists: luciferase reporter gene qHTS assay in human keratinocytes (AID 1919969). Also: nearly all actives have a fitted effect of over 35% in size. In general terms: In a reporter assay the amount or activity of a reporter protein is the signal.
Test [3] deals with Gonadotropin-releasing hormone receptor (Homo sapiens) (UniProt P30968). The test is described as follows: Human gonadotropin-releasing hormone receptor (GnRHR) small molecule agonists, calcium flux assay in GnRHR-HEK293 cells (AID 1920063). Also: nearly all actives have a fitted effect of over 35% in size. The essentials: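 Stable human GnRHR HEK293 line. 18 h plating, then calcium dye for 1 h at 37 C. Agonist-mode compound addition from DMSO stocks; fluorescence monitored 3 min.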

For test [4], the target named is KiSS-1 receptor (Homo sapiens) (UniProt Q969F8). The test is described as follows: Human kisspeptin (KISS1R) small molecule agonists, calcium flux assay in KISS1R-HEK293 cells (AID 1920064; active = well fitted curve in the direction sought with a large enough effect in the repeat runs; an effect the other way counts as inactive or inconclusive). A digest of the protocol: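 After overnight (18 h) culture at 37 C/5% CO2, human KISS1R-HEK293 cells received calcium dye for 1 h, then test compound; emission at 540 nm (excitation 480 nm) was tracked for 3 min.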
In general terms: A change in cytosolic calcium serves as a functional read-out for many receptors and channels.

Test [5] is described as follows: G protein-coupled receptor (GPCR) small molecule agonists, calcium flux assay: HEK293 wild type cell line counter screen (AID 1920065). A digest of the protocol: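 Following 18 h incubation at 37 C/5% CO2, plates got calcium dye for 1 h; compounds, ATP or DMSO were then pinned in and fluorescence followed kinetically (480/540 nm).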
Test [6] is described as follows: p53 small molecule agonists, cell-based qHTS assay with human liver microsomes (AID 1963577). The essentials: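 Compounds act here after metabolic activation: human liver microsomes and NADPH, both at 0.5 mg/mL final, were co-added to p53RE-bla cells. Incubation ran 16 h at 37 C, followed by LiveBLAzer detection.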
Test [7] in a line: p53 small molecule agonists, cell-based qHTS assay with rat liver microsomes (AID 1963578). A digest of the protocol: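 Read-out is beta-lactamase reporter fluorescence (LiveBLAzer, 2 h, room temperature, dark) in p53RE-bla cells treated 16 h at 37 C with compound, rat liver microsomes and NADPH, both 0.5 mg/mL final.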
The nature of test [8]: p53 small molecule agonists, cell-based qHTS assay with human liver microsomes: qHTS cell viability counter screen (AID 1963579). Also: nearly all actives have a fitted effect of over 45% in size. The essentials:
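Cells carrying the p53 response-element beta-lactamase reporter are treated for 16 h at 37 C with test compounds in the presence of human liver microsomes and NADPH (both 0.5 mg/mL final); ATP-based CellTiter-Glo luminescence then reports viability.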

Test [9] in a line: p53 small molecule agonists, cell-based qHTS assay with rat liver microsomes: qHTS cell viability counter screen (AID 1963580). Also: nearly all actives have a fitted effect of over 45% in size. A digest of the protocol:
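Luminescent ATP readout (CellTiter-Glo, 30 min at room temperature) reports viability of p53RE-bla HCT-116 cells after 16 h at 37 C with test compounds under metabolic activation by rat liver microsomes and NADPH at 0.5 mg/mL final each.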

For test [10], the target named is 5-hydroxytryptamine receptor 2A (Homo sapiens) (UniProt P28223). Briefly: 5-hydroxytryptamine receptor 2A (HTR2A) small molecule antagonists, cell-based qHTS assay (AID 1963586). Also: nearly all actives have a fitted effect of over 45% in size. Also: potency is read from the fitted curve at half-maximal effect. A digest of the protocol: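 CHO cells stably expressing human HTR2A were plated for 18 h at 37 C, then loaded with calcium dye for 1 h. Compounds were preincubated 5 min at room temperature before DOI (4 nM solution) was added. Kinetic fluorescence was read for 3 min.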

Test [11] has the same target. Briefly: 5-hydroxytryptamine receptor 2A (HTR2A) small molecule agonists, cell-based qHTS assay (AID 1963587). Also: nearly all actives have a fitted effect of over 30% in size. Also: potency is read from the fitted curve at half-maximal effect. The essentials:
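HTR2A-CHO cells, plated 18 h at 37 C/5% CO2, dye-loaded 1 h at 37 C; compounds in DMSO added by pin tool (agonist mode). Intracellular calcium flux read as kinetic fluorescence on FDSS over 2 min at 1 s intervals.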

Test [12] addresses Muscarinic acetylcholine receptor M1 (Homo sapiens) (UniProt P11229). Briefly: Cholinergic receptor muscarinic 1 (CHRM1) small molecule antagonists, cell-based qHTS assay (AID 1963588). Also: nearly all actives have a fitted effect of over 40% in size. The essentials: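 Compounds were tested at 15 concentrations in three independent runs. Dye-loaded CHRM1-CHO cells were exposed 5 min at room temperature before stimulation by acetylcholine added at 50nM. Intracellular calcium was read kinetically on FDSS for 3 min.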

Test [13] shares this target. The test is described as follows: Cholinergic receptor muscarinic 1 (CHRM1) small molecule agonists, cell-based qHTS assay (AID 1963589). Also: nearly all actives have a fitted effect of over 35% in size. The essentials:
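Kinetic fluorescence (1 s intervals) of calcium-sensitive dye in human M1 CHO cells after compound addition; cells pre-incubated 18 h at 37 C/5% CO2 and dye-loaded 1 h.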

The nature of test [14]: cAMP Responsive Elements (CRE) small molecule agonists, cell-based qHTS assay (AID 1963590). A digest of the protocol: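 Test agents in DMSO were incubated 3 h at 37 C/5% CO2 with CRE-bla HEK 293T cells seeded 18 h earlier; LiveBLAzer B/G FRET substrate was added and read after 2 h at room temperature.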
Test [15] concerns the target Beta-2 adrenergic receptor (Homo sapiens) (UniProt P07550). Briefly: Adrenergic beta2 receptor (ADRB2) small molecule antagonists, cell-based qHTS assay (AID 1963592). Also: nearly all actives have a fitted effect of over 50% in size. Also: potency is read from the fitted curve at half-maximal effect. A digest of the protocol: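 Assay format: CHO-ADRB2 cells, 18-20hr seeding at 37C/5% CO2, then compound plus 1nM isoproterenol agonist mix for 0.5hr RT. Homogeneous time-resolved fluorescence cAMP detection after 1hr, expressed as 665/615 nm ratio.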

Test [16] addresses D(2) dopamine receptor (Homo sapiens) (UniProt P14416). Briefly: Dopamine D2 receptor (DRD2) small molecule agonists, cell-based qHTS assay (AID 1963594). Also: nearly all actives have a fitted effect of over 35% in size. The essentials:
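HEK293 cells stably expressing DRD2 were cultured 24 h at 37 C, then given Ro20-1724 (0.1 mM final) and compounds for 10 min at room temperature. NKH477 (200nM) was then added for 30 min. cAMP was read by HTRF.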

Test [17] shares this target. The test is described as follows: Dopamine D2 receptor (DRD2) small molecule antagonists, cell-based qHTS assay (AID 1963595; active = well fitted inhibition curve with a large enough effect in the signal ratio in the repeat runs, with a control signal flat; the % refers to the signal ratio). A digest of the protocol:
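HTRF cAMP read-out at 665 and 620 nm emission (340 nm excitation). Antagonist mode: compounds were tested against 12 nM quinpirole in DRD2-HEK293 cells, with 200 nM NKH477 raising cAMP and 0.1 mM Ro20-1724 blocking its breakdown.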

The nature of test [18]: p53 small molecule agonists, cell-based qHTS assay: qHTS cell viability counter screen (AID 1963581). Also: nearly all actives have a fitted effect of over 45% in size. The essentials:
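qHTS counter screen: 16 h compound exposure at 37 C of p53RE-bla HCT-116 cells (4,000 per well, seeded 5 h prior), cell viability by ATP luminescence.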

Test [19] can be described thus: p53 small molecule agonists, cell-based qHTS assay (AID 1963582; active = well fitted activation curve with a large enough effect in the signal ratio in the repeat runs, not every such curve was filed as active; the % refers to the signal ratio). A digest of the protocol:
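Measured: fluorescence from cleaved LiveBLAzer substrate. System: p53RE-bla cells, 16 h compound treatment at 37 C, 2 h substrate step at room temperature.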

Test [20] is described as follows: cAMP Responsive Elements (CRE) small molecule antagonists, cell-based qHTS assay (AID 1963591; active = well fitted inhibition curve with a large enough effect in the signal ratio in the repeat runs, not every such curve was filed as active; the % refers to the signal ratio). The essentials: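 Reporter line CRE-bla HEK 293T in dialyzed-FBS DMEM; cells preincubated 18 h, treated 3 h with compound plus NKH477 (0.25 uM final); LiveBLAzer FRET, 2 h RT.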

Several values for one entry are separate records, joined by “and”; a condition that tells them apart may be missing. Equal values may be shown once. Records with an inconclusive call do not appear. Activity calls are given as the source filed them. Unless noted, calls follow the shape of the full dose curve.

Chain of Beta-2 adrenergic receptor (Homo sapiens) (P07550 whole entry, looked up): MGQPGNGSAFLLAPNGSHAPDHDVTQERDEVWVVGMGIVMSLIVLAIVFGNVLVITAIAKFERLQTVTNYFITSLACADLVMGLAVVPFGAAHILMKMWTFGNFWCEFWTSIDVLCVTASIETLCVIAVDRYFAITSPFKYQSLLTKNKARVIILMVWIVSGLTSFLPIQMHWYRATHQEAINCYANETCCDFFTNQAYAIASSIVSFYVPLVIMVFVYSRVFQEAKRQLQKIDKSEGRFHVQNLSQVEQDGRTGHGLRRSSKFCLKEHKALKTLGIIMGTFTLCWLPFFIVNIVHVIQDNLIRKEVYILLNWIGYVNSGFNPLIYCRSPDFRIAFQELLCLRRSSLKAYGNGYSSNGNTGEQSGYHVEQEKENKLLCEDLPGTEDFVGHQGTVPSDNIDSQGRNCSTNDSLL
Chain of D(2) dopamine receptor (Homo sapiens) (P14416 whole entry, looked up): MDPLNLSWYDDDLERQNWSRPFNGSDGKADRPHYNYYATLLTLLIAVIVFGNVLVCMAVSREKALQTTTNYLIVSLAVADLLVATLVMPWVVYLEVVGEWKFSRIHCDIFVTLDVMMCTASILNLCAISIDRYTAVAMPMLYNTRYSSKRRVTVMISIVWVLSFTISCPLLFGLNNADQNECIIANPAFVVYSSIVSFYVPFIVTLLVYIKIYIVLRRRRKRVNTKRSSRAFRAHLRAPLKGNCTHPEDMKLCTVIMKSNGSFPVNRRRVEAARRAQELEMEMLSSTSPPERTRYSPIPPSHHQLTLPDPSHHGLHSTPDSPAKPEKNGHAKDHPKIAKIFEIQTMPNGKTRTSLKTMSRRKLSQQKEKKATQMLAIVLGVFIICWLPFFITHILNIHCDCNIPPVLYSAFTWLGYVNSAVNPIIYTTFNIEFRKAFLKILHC
Chain of Gonadotropin-releasing hormone receptor (Homo sapiens) (P30968 whole entry, looked up): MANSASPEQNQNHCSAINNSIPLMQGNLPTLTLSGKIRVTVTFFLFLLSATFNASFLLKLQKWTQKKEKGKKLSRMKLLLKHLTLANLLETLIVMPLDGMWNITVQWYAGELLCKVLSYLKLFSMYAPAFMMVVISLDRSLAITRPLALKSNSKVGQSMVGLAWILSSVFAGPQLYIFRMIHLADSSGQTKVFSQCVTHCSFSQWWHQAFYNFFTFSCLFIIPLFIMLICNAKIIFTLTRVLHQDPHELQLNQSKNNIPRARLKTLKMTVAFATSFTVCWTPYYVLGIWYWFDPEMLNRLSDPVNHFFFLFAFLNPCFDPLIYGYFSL
Chain of KiSS-1 receptor (Homo sapiens) (Q969F8 whole entry, looked up): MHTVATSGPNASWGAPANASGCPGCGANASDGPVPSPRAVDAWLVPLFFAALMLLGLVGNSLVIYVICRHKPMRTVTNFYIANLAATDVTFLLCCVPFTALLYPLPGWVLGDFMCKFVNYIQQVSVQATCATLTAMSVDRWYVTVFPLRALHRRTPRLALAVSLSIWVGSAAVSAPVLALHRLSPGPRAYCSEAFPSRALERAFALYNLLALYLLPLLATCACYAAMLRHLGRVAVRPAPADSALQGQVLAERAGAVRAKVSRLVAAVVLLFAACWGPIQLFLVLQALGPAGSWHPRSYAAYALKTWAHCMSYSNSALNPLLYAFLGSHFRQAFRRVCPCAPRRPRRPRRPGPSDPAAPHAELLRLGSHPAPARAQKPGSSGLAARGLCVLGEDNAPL
Chain of Muscarinic acetylcholine receptor M1 (Homo sapiens) (P11229 whole entry, looked up): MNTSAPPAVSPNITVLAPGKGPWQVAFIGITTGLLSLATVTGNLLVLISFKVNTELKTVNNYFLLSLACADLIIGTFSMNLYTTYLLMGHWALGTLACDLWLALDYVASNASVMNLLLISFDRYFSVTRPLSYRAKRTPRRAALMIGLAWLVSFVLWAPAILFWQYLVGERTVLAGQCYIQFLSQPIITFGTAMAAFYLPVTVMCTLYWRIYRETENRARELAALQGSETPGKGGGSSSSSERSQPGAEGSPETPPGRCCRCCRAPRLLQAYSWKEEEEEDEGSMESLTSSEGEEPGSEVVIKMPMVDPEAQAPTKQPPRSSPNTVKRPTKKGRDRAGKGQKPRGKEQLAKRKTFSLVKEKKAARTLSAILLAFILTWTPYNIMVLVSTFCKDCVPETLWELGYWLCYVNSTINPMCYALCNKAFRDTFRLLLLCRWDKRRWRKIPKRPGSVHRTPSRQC
Chain of 5-hydroxytryptamine receptor 2A (Homo sapiens) (P28223 whole entry, looked up): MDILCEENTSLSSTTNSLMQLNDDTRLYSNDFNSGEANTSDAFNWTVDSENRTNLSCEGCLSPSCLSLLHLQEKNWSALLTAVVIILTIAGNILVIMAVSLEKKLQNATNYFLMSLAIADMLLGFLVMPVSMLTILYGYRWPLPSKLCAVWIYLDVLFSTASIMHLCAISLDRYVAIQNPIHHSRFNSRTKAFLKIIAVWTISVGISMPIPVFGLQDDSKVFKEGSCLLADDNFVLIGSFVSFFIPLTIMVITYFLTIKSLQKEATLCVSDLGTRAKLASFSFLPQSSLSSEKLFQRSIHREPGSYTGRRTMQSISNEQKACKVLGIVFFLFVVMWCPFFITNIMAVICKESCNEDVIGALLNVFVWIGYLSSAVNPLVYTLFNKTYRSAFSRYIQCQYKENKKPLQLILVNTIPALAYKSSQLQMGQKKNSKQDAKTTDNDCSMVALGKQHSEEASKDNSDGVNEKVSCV

As for `COc1ccc(C(=O)c2ccccc2O)c(O)c1`, the Potency entry in test [1], in test [2], in [3], in [4], in [5] and in test [6] was “inactive” in each case. The Potency entry in [7], in [8], in [9], in [10], in test [11] and in test [12] was “inactive” each time. Besides, the Potency entry in test [13], in test [14], in test [15], in [16] and in test [17] was “inactive” in each case.
In the case of `CC(=O)c1nccs1`, the Potency entry in [1], in test [2], in test [3], in test [4], in [5] and in test [6] was “inactive” throughout. In addition, the Potency entry in [7], in test [8], in test [18], in test [19], in test [10] and in test [11] was “inactive” in each case. Also, the Potency result in test [12], in test [13], in test [20], in test [15], in test [16] and in test [17] was “inactive” each time.
On to `CCOc1ccc(NC(C)=O)cc1`, for which the Potency entry in [1], in test [2], in test [3], in [4], in test [5] and in [6] was “inactive” throughout. Besides, the Potency entry in [7], in test [8], in test [9], in [19], in test [14] and in test [20] was “inactive” throughout. The Potency entry in test [15], in test [16] and in [17] was “inactive” in each case.
`CC(C)CC(=O)CC(C)C`: the Potency result in [1], in test [2], in test [3], in test [4], in test [5] and in [6] was “inactive” in each case. For the same compound, the Potency result in test [7], in test [9], in [18], in [19], in test [11] and in test [12] was “inactive” each time. Further, the Potency entry in test [13], in test [14], in test [20], in test [15], in [16] and in [17] was “inactive” in each case.
Regarding `CCN(CCN)c1cccc(C)c1`, the Potency result in test [1], in [2], in test [3], in test [4], in test [5] and in test [6] was “inactive” in each case. Also, the Potency entry in test [8], in [9], in test [18], in test [19], in [12] and in [13] was “inactive” throughout. For the same compound, the Potency result in test [14], in test [20], in [16] and in test [17] was “inactive” each time. For the same compound, the Potency in [10] was 0.53 µM (active); in [11], 393 nM (active) and 776 nM (active); in test [15] it was 24.6 µM (active).
Consider `CC1(C)CC(N)CC(C)(CN)C1` (stereo not drawn), for which the Potency result in test [1], in test [2], in [3], in test [4], in test [5] and in test [6] was “inactive” each time. The Potency entry in test [7], in [9], in test [18], in test [19], in [10] and in test [11] was “inactive” throughout. The Potency entry in test [12], in test [13], in [14], in test [15], in test [16] and in test [17] was “inactive” in each case.
As for `CCOC(=O)/C=C\C(=O)OCC`, the Potency entry in test [1], in [2], in test [3], in test [4], in test [5] and in test [6] was “inactive” throughout. Moreover, the Potency result in [7], in test [8], in test [18], in [10], in [11] and in test [12] was “inactive” each time. Moreover, the Potency entry in [13], in test [14], in test [20], in [15], in test [16] and in [17] was “inactive” in each case.
